# Laboratory results published in ChEMBL document CHEMBL1157539, “Thousands of chemical starting points for antimalarial lead identification” (Nature, 2010).
# Values joined by “and” are separate entries in the source; they are usually repeats but may differ in a detail not shown here. Equal entries are not always repeated.
# How the values were obtained:
# [1] = test system: Plasmodium falciparum; experiment: GSK_TCMDC: Inhibition of Plasmodium falciparum 3D7 in whole red blood cells, using parasite LDH activity as an index of growth. Test compounds present at 2uM; format: functional
# [2] = test system: Plasmodium falciparum; experiment: GSK_TCMDC: Inhibition of Plasmodium falciparum Dd2 in whole red blood cells, using parasite LDH activity as an index of growth. Test compounds present at 2uM; format: functional
SMILES,Inhibition [1],Inhibition [2]
Cc1nc(C)c(-c2ccc(Oc3cccc(OC(F)(F)F)c3)cc2)c(O)c1Cl,97%,97%
CCN(c1ccc(O)c(CN2CCCCC2)c1)c1ccc([N+](=O)[O-])cn1.Cl,94%,64%
CCCCCCCN(Cc1ccc(OC(C)(C)C(=O)OCC)cc1)C(=O)Nc1ccc(Cl)cc1OCC,95%,89%
N=C(NCC1CC1c1ccccc1)c1cccc(C(=N)NCC2CC2c2ccccc2)n1 (centres undefined),95%,0%
O=C(NCCCCN1CCN(c2nsc3ccccc23)CC1)c1ccccc1C(=O)NCCCCN1CCN(c2nsc3ccccc23)CC1,100%,22%
CC(=O)Oc1c(Br)c(C)nc(C)c1-c1ccc(Oc2ccc(OC(F)(F)F)cc2)cc1,98%,97%
CCc1cc2c3c(N)nc(N)nc3ccc2n1C(C)(C)C,99%,–
Cc1[nH]c(C)c(-c2ccc(Oc3ccc(Cl)cc3)cc2)c(=O)c1Cl,91%,16%
CCCCCCCc1c(C)[nH]c2ccc(F)cc2c1=O,98%,96%
CCOC(=O)N1CCN(CCCCCNc2cc(C)nc(NC(=N)Nc3ccc(Cl)cc3)n2)CC1.Cl,100%,0%
CCCCCCCN(Cc1ccc(OC(C)(C)C(=O)OCC)cc1)C(=O)Cc1ccc(F)cc1F,93%,95%
Cl.FC(F)(F)c1ccc2c(NCCCNc3ccnc4cc(C(F)(F)F)ccc34)ccnc2c1,100%,100%
CCN(CC)CCCC(C)Nc1ccnc2cc(C#N)ccc12 (centres undefined),100%,80%
Cc1ccc(Cn2ccc3c4c(N)nc(N)nc4ccc32)cc1,99%,–
COc1ccc(OC)c(CC2c3ccc(Br)c(O)c3CCN2C)c1.Cl (centres undefined),98%,97%
Cc1nc(C)c(-c2ccc(Oc3ccc([S+](C)[O-])cc3)cc2)c(O)c1Br (centres undefined),91%,64%
COc1ccc2c(CNCCCCCCNCc3c(OC)ccc4cc(OC)ccc34)c(OC)ccc2c1.CS(=O)(=O)O,100%,79%
CCN(CC)CCCC(C)Nc1c2ccc(Cl)cc2nc2ccc(OC)cc12.Cl.O (centres undefined),100%,100%
Cl.c1ccc2c(NCCOCCNc3c4ccccc4nc4ccccc34)c3ccccc3nc2c1,94%,0%
C=CCn1ccc2c3c(N)nc(N)nc3ccc21,89%,91%
Cc1cc2c3c(N)nc(N)nc3ccc2n1C,95%,0%

SMILES,Inhibition [1],Inhibition [2]
Cc1nc(C)c(-c2ccc(Oc3ccc(Cl)cc3)cc2)c(O)c1I,88%,49%
CCC(C)c1cnc2nc(N)nc(N)c2c1C (centres undefined),97%,1%
CCOC(=O)c1c(-c2ccccc2)c(C(=O)OCC)n2ccccc12,93%,70%
COc1ccc2c(c1CNCCCCCCNCc1c(OC)ccc3c1CCCC3)CCCC2,94%,7%
Cl.Clc1ccc(CNCCCCCCCNCc2ccc(Cl)c(Cl)c2)cc1Cl,99%,49%
CCc1cccc(-c2cc(N)n(C)c3nc(N)nc(=O)c2-3)c1,85%,28%
Cn1c(N)cc(-c2cccc(I)c2)c2c(=O)nc(N)nc1-2,89%,75%
Cc1cc(O)c(-c2ccc(S(=O)(=O)c3ccc(Cl)cc3)cc2)c(C)n1,92%,80%
Cc1ccc2ccncc2c1N,96%,4%
CC(CO)(CO)NCc1cc2ccc3ccsc3c2c2ccccc12.CS(=O)(=O)O,96%,98%
CCc1ccc(Cc2cnc3nc(N)nc(N)c3c2C)cc1CC,97%,0%
CC(CNC(=N)c1cccc(C(=N)NCC(C)Oc2cccc(C3CCCCC3)c2)n1)Oc1cccc(C2CCCCC2)c1.Cl (centres undefined),90%,31%
Cc1nc2ccc(S(=O)(=O)Nc3ccc(C(=O)N[C@@H](CCC(=O)O)C(=O)O)cc3)cc2c(=O)[nH]1,94%,2%
CCCc1ccc(Cc2cnc3nc(N)nc(N)c3c2C)cc1,98%,0%
CC(C)(C)c1ccc(-c2nnc(N)nc2N)cc1,92%,0%
C=CCOc1ccc(Cc2cnc(N)nc2N)cc1CCC,93%,0%
CN(C)S(=O)(=O)n1ccc2c3c(N)nc(N)nc3ccc21,94%,0%
Cc1[nH]c(C)c(-c2ccc(Oc3ccc(Cl)cc3)cc2)c(=O)c1C,96%,95%
COc1cc(Cc2cnc(N)nc2N)cc(OCCCC(=O)O)c1OC,84%,0%
COc1cc(Cc2cnc3nc(N)nc(N)c3c2C)cc(OC)c1OC,95%,98%
O=C(Nc1cccc(-c2cccc(-c3nc4ccccc4[nH]3)c2)c1)NC1CC1c1ccccc1 (centres undefined),90% and 87%,22% and 27%

SMILES,Inhibition [1],Inhibition [2]
Nc1nc(N)c2cc(Cc3ccccc3Cl)cnc2n1,93%,0%
CC1CNC(c2ccc(NC(=O)Nc3ccc(C4=NC(C)CN4)cc3)cc2)=N1.Cl (centres undefined),85%,67%
Cc1nc(C)c(-c2ccc(-c3ccc(F)cc3)cc2)c(O)c1Cl,96%,96%
CCOC(=O)c1nc2ccc(SC3CCCCC3)cn2c1Br,86%,3%
COc1cc(Cc2cnc(N)nc2N)cc(OCCCCC#N)c1OC,86%,0%
N=C(N)NC(=O)Nc1cc(F)c(Cl)c(Cl)c1,100%,100%
CC(=NNC(S)=NCCc1ccccn1)c1ccccn1,100%,95%
CC(C)(C)c1ccc(-c2nc3c(ccc4nc(N)nc(N)c43)[nH]2)cc1.Cl,100%,100%
Nc1ncc(-c2ccc(F)c(Cl)c2)c(N)n1,83%,0%
Cc1cc(=O)c(-c2ccc(Oc3ccc(OC(F)(F)F)cc3)cc2)c(C)[nH]1,93%,61%
CCCCNCc1ccc(OCc2cccc(COc3ccc(CNCCCC)cc3I)c2)c(I)c1.Cl,87%,13%
CCN(CC)CCCN(CCCN(CC)CC)c1cc(C)nc(Nc2ccc(Br)cc2)n1.Cl,100%,40%
Cc1nc(C)c(-c2ccc(Oc3cc(Cl)cc(Cl)c3)cc2)c(O)c1Br,96%,97%
CCOc1cc(Cc2cnc(N)nc2N)cc(Br)c1OC,83%,3%
CC(=NNC(S)=NCc1ccco1)c1ccccn1,99%,100%
Cl.N=C(N)c1ccc(OCCCCCOc2ccc(C(=N)N)cc2)cc1 [PENTAMIDINE HYDROCHLORIDE],99%,98%
Cc1c(Cc2ccc(C(C)C)cc2)cnc2nc(N)nc(N)c12,97%,0%
CCCc1cc2c3c(N)nc(N)nc3ccc2n1CC,96%,6%
COc1ccc(Cc2cnc(N)nc2N)cc1OCCCOc1ccccc1,91%,4%
Nc1ncc(-c2ccc(Br)cc2)c(N)n1,89%,0%
CN(Cc1cnc2nc(N)nc(N)c2n1)c1ccc(C(=O)N[C@H](CCC(=O)OC(C)(C)C)C(=O)N[C@@H](CCC(=O)OC(C)(C)C)C(=O)OC(C)(C)C)cc1,85%,1%

SMILES,Inhibition [1],Inhibition [2]
Cl.Nc1nc(N)c2c(ccc3nn(Cc4ccccc4)cc32)n1,97%,88%
Cc1nc(NCc2ccccc2)cc(Nc2cc(NCc3ccccc3)nc(C)n2)n1,90%,32%
Cc1[nH]c(C)c(-c2ccc(Oc3ccc(C(F)(F)F)cc3)cc2)c(=O)c1Br,97%,97%
Cc1ccccc1OCCCc1c(C)nc(N)nc1N,97%,1%
Cl.Oc1ccc2c(CNC3CCCCC3)c(O)ccc2c1CNC1CCCCC1,100%,100%
Nc1nc(N)c2c(Sc3ccccc3)cccc2n1,97%,0%
Cc1nc(C)c(-c2cccc(Oc3ccc(Cl)cc3)c2)c(O)c1Br,96%,97%
CCCCOc1c(CCNCCCCNCCc2cc(OC)c3ccccc3c2OCCCC)cc(OC)c2ccccc12.CS(=O)(=O)O,91%,47%
COc1cc(Cc2cnc(N)nc2N)cc(OCCCCCCN)c1OC.Cl,96%,0%
O=c1c2ccc(Sc3ccccn3)cc2n(-c2ccccc2)c2cc(Sc3ccccn3)ccc12,89%,70%
CC(=NNc1nc2ccccc2s1)c1ccccn1.Cl,88%,47%
COc1cc(Cc2cnc(N)nc2N)cc(OCCCCc2ccc([N+](=O)[O-])cc2)c1OC,88%,4%
CC1CCNc2ccc(Cc3cnc(N)nc3N)cc21.Cl (centres undefined),82%,0%
Cc1nc(C)c(-c2ccc(Oc3cccc(OC(F)(F)F)c3)cc2)c(O)c1Br,100%,96%
CC(=O)Oc1c(Cl)c(C)nc(C)c1-c1ccc(Oc2ccc(OC(F)(F)F)cc2)cc1,97%,98%
Nc1nnc(-c2ccc(Cl)c(Br)c2)c(N)n1,86%,0%
Cc1[nH]c(C)c(-c2ccc(Oc3ccc(F)cc3)cc2)c(=O)c1Br,100%,98%
Cc1cc(O)c(-c2ccc(OCc3ccc(Cl)cc3)cc2)c(C)n1,93%,76%
Nc1nc(N)c2c(ccc3c2ccn3Cc2ccc3c(c2)OCO3)n1,100%,95%
Cl.c1ccc(CN2CCN(CCCCNc3c4ccccc4nc4ccccc34)CC2)cc1,100%,100%
